{"source": "ChEMBL document CHEMBL4513216", "about": "“Probing the Open Global Health Chemical Diversity Library for Multistage-Active Starting Points for Next-Generation Antimalarials” (ACS Infect Dis, 2020)", "note": "Out of some 69,000 compounds screened, about 8,600 (12%) showed an effect of 50% or more. For the sample, strong results were picked, then their nearest neighbours and some compounds at random.", "data": [{"system": "Plasmodium berghei", "assay": "Screen against P. berghei liver stage (PbLuc), transformed with Luciferase, at 10uM", "assay_type": "functional, HepG2", "conditions": "tested at 10 uM", "units": {"INHIBITION": "%"}, "values": [{"smiles": "CS(=O)(=O)N1C[C@@H](NC(=O)c2ccno2)[C@@H]2OCCC[C@@H]21", "INHIBITION": 36.7}, {"smiles": "CN1[C@H](Cn2cncn2)C[C@@H]2CN(C3CCOCC3)CC[C@@H]21", "INHIBITION": 34.6}, {"smiles": "Cn1cncc1CNC1CC2(CCN(S(C)(=O)=O)CC2)c2ccccc21", "note": "(centres undefined)", "INHIBITION": 23.1}, {"smiles": "CC(C)N1CCC(Cc2cc(-c3ccccc3C(=O)O)ncn2)CC1", "INHIBITION": 18.8}, {"smiles": "Cc1ccc(CN2C[C@H](NC(=O)c3nccn3C)[C@H]3OCCC[C@H]32)o1", "INHIBITION": 75.6}, {"smiles": "Cc1cnc(N2CCC3(C2)C(=O)N(C)CCN3Cc2cccnc2)nc1", "note": "(centres undefined)", "INHIBITION": -50.6}, {"smiles": "CCC(O)CN1CCN(C(=O)C2(c3ccc(C)c(OC)c3)CC2)CC1", "note": "(centres undefined)", "INHIBITION": -6.34}, {"smiles": "NC(=O)CSCC(=O)NC1(c2cccc(Cl)c2)CC1", "INHIBITION": 38.6}, {"smiles": "CCOCC1CN(C(=O)c2ccnnc2)Cc2cnn(CC)c21", "note": "(centres undefined)", "INHIBITION": 5.44}, {"smiles": "O=C1Nc2ccccc2CN(CC=Cc2ccccc2)C12CCNC2", "note": "(centres undefined)", "INHIBITION": 35.8}, {"smiles": "Cn1cc(C2COC3(CCN(C(=O)Cc4ccccc4)CC3)C2)cn1", "note": "(centres undefined)", "INHIBITION": 48.4}, {"smiles": "Cc1nc(C#N)c(N2CCC(c3nc(-c4ccc(F)cc4)no3)CC2)o1", "INHIBITION": 34}, {"smiles": "CC(Nc1c(F)cc(C#N)cc1F)c1cccc(S(N)(=O)=O)c1", "note": "(centres undefined)", "INHIBITION": -68.1}, {"smiles": "O=S(=O)(CCNCc1ccc2c(c1)CCO2)N1CCOCC1", "INHIBITION": -3.19}, {"smiles": "Cc1noc(C)c1C1CCCN1C(=O)CN1CC2(CCNCC2)OC1=O", "note": "(centres undefined)", "INHIBITION": 36.8}, {"smiles": "COc1ccc(F)cc1C(=O)C1CCCN(Cc2cnc(C)s2)C1", "note": "(centres undefined)", "INHIBITION": 47.2}, {"smiles": "O=C1C[C@H]2[C@@H](CCN2C(=O)c2ccccc2)N1CCN1CCOCC1", "INHIBITION": 30.1}, {"smiles": "CC(C)n1cnc2c1C(C(=O)NCCC#N)N(Cc1ccccc1)CC2", "note": "(centres undefined)", "INHIBITION": 15.1}, {"smiles": "O=C(O)c1ccnc(SCC(F)(F)F)c1", "INHIBITION": 57}, {"smiles": "CN1CCN(Cc2ccccc2Oc2cncc(C(N)=O)n2)CC1", "INHIBITION": 4.82}, {"smiles": "CCCC(NC(=O)c1cc(C)ccc1O)c1nnn[nH]1", "note": "(centres undefined)", "INHIBITION": 34.6}, {"smiles": "CCCn1ncc(CN(CCN(C)C)Cc2ccsc2)c1C", "INHIBITION": 57.5}, {"smiles": "COc1ccc(CNCc2ccnc(N3CCCCC3)c2)cc1OC", "INHIBITION": 37.2}, {"smiles": "Cc1ccc(C(=O)N2CCc3ncc(Cn4cccn4)n3CC2)cn1", "INHIBITION": 30.3}, {"smiles": "CCn1c(C2CCNCC2)nn(Cc2ccc(C(=O)NC)o2)c1=O", "INHIBITION": 52.1}, {"smiles": "CC(=O)N(Cc1ncc(C)o1)C1CCN(Cc2nnc(C3CC3)o2)C1", "note": "(centres undefined)", "INHIBITION": 34.9}, {"smiles": "CNc1cncc(C2CCCN2Cc2ccnc(C)n2)n1", "note": "(centres undefined)", "INHIBITION": 48.6}, {"smiles": "CS(=O)(=O)CCN1CCC(Nc2c(Cl)cccc2C#N)CC1", "INHIBITION": 52.6}, {"smiles": "CCN(C)C[C@@H]1CN(S(=O)(=O)c2ccc(OC)cc2)C[C@@H]1CO", "INHIBITION": 39.4}, {"smiles": "CC(C)CN(CC(O)c1ccccc1)C(=O)NC(C)C", "note": "(centres undefined)", "INHIBITION": 40.9}, {"smiles": "COc1ccc(CC2(C(=O)O)CCN(c3nc(C)ncc3C)CC2)cc1", "INHIBITION": -1.25}, {"smiles": "O=C1CC(C2CCCCC2)c2c(n(C3CCCC3)[nH]c2=O)N1", "note": "(centres undefined)", "INHIBITION": 43.4}, {"smiles": "c1ccc(CN2CCCn3nnc(COc4ccccn4)c3C2)nc1", "INHIBITION": 24.9}, {"smiles": "CC(=O)N1CCC2(CC1)C(=O)N(CC1CCN(C)CC1)c1ccccc12", "INHIBITION": -4.82}, {"smiles": "CC(=O)Nc1nc(C2CCN(C(=O)c3cccnc3)CC2)cs1", "INHIBITION": 60.8}, {"smiles": "c1cc(CN2CCC3(CCOCC3COCC3CC3)CC2)ccn1", "note": "(centres undefined)", "INHIBITION": -20.8}, {"smiles": "CN1C(=O)[C@@H]2CC[C@H]1CN(C(=O)c1sccc1S(N)(=O)=O)C2", "INHIBITION": 25.9}, {"smiles": "CCOc1ccc(S(=O)(=O)Nc2cnc(OC)nc2OC)cc1", "INHIBITION": 81.1}, {"smiles": "CN(C)CC1CN(Cc2ccsc2)Cc2nccn2C1", "note": "(centres undefined)", "INHIBITION": 31.8}, {"smiles": "Cc1nnsc1C(=O)NCc1cccnc1N1CCc2ccccc2C1", "INHIBITION": 5.8}, {"smiles": "CS(=O)(=O)c1ncc(CN2CCN3CCCC3C2)n1CC1CCCCC1", "note": "(centres undefined)", "INHIBITION": 12.3}, {"smiles": "Cc1cc(SC(C)(C)C)ccc1NC(C)C(=O)NC(N)=O", "note": "(centres undefined)", "INHIBITION": 65.7}, {"smiles": "COc1ncnc2c1CCN(C(=O)Cc1cccc(F)c1)CC2", "INHIBITION": 52.6}, {"smiles": "CNc1cncc(C2CCCN2Cc2ccccn2)n1", "note": "(centres undefined)", "INHIBITION": 35.8}, {"smiles": "CCN1CCC2(COCc3cnc(-c4cccnc4)nc32)C1", "note": "(centres undefined)", "INHIBITION": 28.4}, {"smiles": "COc1ccc(-c2nc(C#N)c(N(C)C)o2)cc1S(=O)(=O)N(C)C", "INHIBITION": 12.8}, {"smiles": "COc1ccc(S(=O)(=O)NC2(CC(N)=O)CCC2)cc1", "INHIBITION": 42.7}, {"smiles": "NC(=O)NCC1CCCCN1C(=O)c1cccc(Cl)c1", "note": "(centres undefined)", "INHIBITION": -17.4}, {"smiles": "COCCN1CCC2(CC1)CN(C(=O)c1ccccc1)CCO2", "INHIBITION": 39.5}, {"smiles": "CC(C)c1noc(CCC(=O)Nc2cc(F)ccc2F)n1", "INHIBITION": 34}, {"smiles": "CCN1CCOC(CNCc2ccccc2OCC(=O)N(C)C)C1", "note": "(centres undefined)", "INHIBITION": 12.8}, {"smiles": "c1csc(C(CNCc2cccc3c2OCO3)N2CCOCC2)c1", "note": "(centres undefined)", "INHIBITION": 61.9}, {"smiles": "Cc1nc(-c2ccccc2)sc1CNC(=O)c1ccc(=O)n(C)c1", "INHIBITION": 39.6}, {"smiles": "CCc1cnc(N2C[C@@H]3C[C@H](C(=O)NC)[C@H](C2)O3)nc1", "INHIBITION": -45.8}]}]}
